Among all 5,500 compounds or so, about 2,000 (36%) were called active. About 18% were inconclusive and are not listed. Cut-off read from the data, not from the text of the source: active = normalized growth mostly below about 0.91 (no sharp cut-off); inconclusive = no clear call, values can overlap the other calls; inactive = mostly above about 0.92. The list shows a part of the results.
Assay: chemical genetic growth profiling, strain panel (AID 1159580);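 note: tested at 20 µM; growth read once vehicle control cultures reached saturation at 30 °C; 1 = growth at the plate median or of vehicle wells; lower values mean less growth of the strain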
Conditions: growth OD

Measured: normalized growth

CC1=C2C(O)C(=O)OC3CC4C(C)(C)C(=O)C=C[C@]4(C)C(CC1)[C@]23C (some centres not stated)
inactive: S. cerevisiae deletion strains, locus YJR043C, strain POL32, active compounds read low 1.01 | S. cerevisiae deletion strains, locus YJR066W, strain TOR1, active compounds read low 0.967 | S. cerevisiae deletion strains, locus YJR075W, strain HOC1, active compounds read low 1.03 | S. cerevisiae deletion strains, locus YKL009W, strain mrt4, active compounds read low 1.03 | S. cerevisiae deletion strains, locus YKL068W, active compounds read low 1.01 | S. cerevisiae deletion strains, locus YKL085W, strain MDH1 (second series), active compounds read low 1 | S. cerevisiae deletion strains, locus YKL085W, strain MDH1, active compounds read low 1 | S. cerevisiae deletion strains, locus YKL160W, strain elf1, active compounds read low 1 | S. cerevisiae deletion strains, locus YKR001C, strain vps1, active compounds read low 0.996 | S. cerevisiae deletion strains, locus YKR026C, strain gcn3, active compounds read low 1.01 | S. cerevisiae deletion strains, locus YKR091W, strain srl3, active compounds read low 1.01 | S. cerevisiae deletion strains, locus YLL001W, strain dnm1, active compounds read low 0.992 | S. cerevisiae deletion strains, locus YLL026W, active compounds read low 1.01 | S. cerevisiae deletion strains, locus YLL041C, strain sdh2, active compounds read low 1.02 | S. cerevisiae deletion strains, locus YLR027C, strain aat2, active compounds read low 1 | S. cerevisiae deletion strains, locus YLR039C, strain RIC1, active compounds read low 1.15 | S. cerevisiae deletion strains, locus YLR058C, strain SHM2, active compounds read low 1.03 | S. cerevisiae deletion strains, locus YLR102C, strain apc9, active compounds read low 1.02 | S. cerevisiae deletion strains, locus YLR113W, strain HOG1, active compounds read low 0.984 | S. cerevisiae deletion strains, locus YLR221C, strain rsa3, active compounds read low 1.03 | S. cerevisiae deletion strains, locus YLR258W, strain gsy2, active compounds read low 1.01 | S. cerevisiae deletion strains, locus YLR262C, strain YPT6 (second series), active compounds read low 1.06 | S. cerevisiae deletion strains, locus YLR268W, strain sec22, active compounds read low 1.02 | S. cerevisiae deletion strains, locus YLR320W, strain mms22, active compounds read low 1.01 | S. cerevisiae deletion strains, locus YLR342W, strain FKS1 (second series), active compounds read low 1.03 | S. cerevisiae deletion strains, locus YLR342W, strain FKS1, active compounds read low 1.01 | S. cerevisiae deletion strains, locus YLR357W, strain rsc2, active compounds read low 1.02 | S. cerevisiae deletion strains, locus YLR370C, strain arc18, active compounds read low 1 | S. cerevisiae deletion strains, locus YLR371W, strain rom2, active compounds read low 0.985 | S. cerevisiae deletion strains, locus YLR384C, strain iki3, active compounds read low 1.02 | S. cerevisiae deletion strains, locus YLR418C, strain cdc73, active compounds read low 1.07 | S. cerevisiae deletion strains, locus YML016C, strain PPZ1, active compounds read low 1.02 | S. cerevisiae deletion strains, locus YML032C, strain rad52, active compounds read low 1 | S. cerevisiae deletion strains, locus YML120C, strain ndi1, active compounds read low 1 | S. cerevisiae deletion strains, locus YML124C, strain tub3, active compounds read low 1.01 | S. cerevisiae deletion strains, locus YMR058W, strain fet3, active compounds read low 1.01 | S. cerevisiae deletion strains, locus YMR078C, strain ctf18, active compounds read low 1.02 | S. cerevisiae deletion strains, locus YMR125W, strain sto1, active compounds read low 1.01 | S. cerevisiae deletion strains, locus YMR129W, active compounds read low 1.01 | S. cerevisiae deletion strains, locus YMR205C, strain PFK2, active compounds read low 1 | S. cerevisiae deletion strains, locus YMR223W, strain ubp8, active compounds read low 1.01 | S. cerevisiae deletion strains, locus YMR231W, strain pep5, active compounds read low 1.01 | S. cerevisiae deletion strains, locus YMR307W, strain GAS1, active compounds read low 1.03 | S. cerevisiae deletion strains, locus YNL067W, strain RPL9B, active compounds read low 1.05 | S. cerevisiae deletion strains, locus YNL071W, strain lat1, active compounds read low 0.999 | S. cerevisiae deletion strains, locus YNL128W, strain TEP1, active compounds read low 1.02 | S. cerevisiae deletion strains, locus YNL183C, strain NPR1, active compounds read low 0.978 | S. cerevisiae deletion strains, locus YNL209W, strain ssb2, active compounds read low 1.01 | S. cerevisiae deletion strains, locus YNL233W, strain BNI4, active compounds read low 1.06 | S. cerevisiae deletion strains, locus YNL248C, strain rpa49, active compounds read low 1.01 | S. cerevisiae deletion strains, locus YNL250W, strain rad50, active compounds read low 1.03 | S. cerevisiae deletion strains, locus YNL271C, strain bni1, active compounds read low 1.02 | S. cerevisiae deletion strains, locus YNL298W, strain CLA4, active compounds read low 1 | S. cerevisiae deletion strains, locus YNL307C, strain MCK1, active compounds read low 1.03 | S. cerevisiae deletion strains, locus YNL322C, strain KRE1 (second series), active compounds read low 1.04 | S. cerevisiae deletion strains, locus YNR049C, strain mso1, active compounds read low 1.01 | S. cerevisiae deletion strains, locus YNR052C, strain pop2, active compounds read low 1.04 | S. cerevisiae deletion strains, locus YOL012C, strain htz1 0.949 | S. cerevisiae deletion strains, locus YOL147C, strain pex11, active compounds read low 1.01 | S. cerevisiae deletion strains, locus YOR001W, strain rrp6, active compounds read low 1.01 | S. cerevisiae deletion strains, locus YOR061W, strain CKA2, active compounds read low 1.01 | S. cerevisiae deletion strains, locus YOR069W, strain VPS5, active compounds read low 1.01 | S. cerevisiae deletion strains, locus YOR070C, strain gyp1, active compounds read low 1.02 | S. cerevisiae deletion strains, locus YOR080W, strain dia2, active compounds read low 1.02 | S. cerevisiae deletion strains, locus YOR083W, strain WHI5, active compounds read low 1.01 | S. cerevisiae deletion strains, locus YOR106W, strain vam3, active compounds read low 0.983 | S. cerevisiae deletion strains, locus YOR136W, strain idh2, active compounds read low 1.03 | S. cerevisiae deletion strains, locus YOR144C, strain elg1, active compounds read low 1.01 | S. cerevisiae deletion strains, locus YOR184W, strain ser1, active compounds read low 1.01 | S. cerevisiae deletion strains, locus YOR231W, strain MKK1, active compounds read low 1.03 | S. cerevisiae deletion strains, locus YOR265W, strain rbl2, active compounds read low 1 | S. cerevisiae deletion strains, locus YOR270C, strain vph1, active compounds read low 1.05 | S. cerevisiae deletion strains, locus YOR290C, strain snf2, active compounds read low 1.01 | S. cerevisiae deletion strains, locus YOR316C, strain cot1, active compounds read low 1.01 | S. cerevisiae deletion strains, locus YPL051W, strain arl3, active compounds read low 1.02 | S. cerevisiae deletion strains, locus YPL055C, strain LGE1, active compounds read low 1.03 | S. cerevisiae deletion strains, locus YPL078C, strain atp4, active compounds read low 0.998 | S. cerevisiae deletion strains, locus YPL106C, strain sse1, active compounds read low 1.03 | S. cerevisiae deletion strains, locus YPL240C, strain hsp82, active compounds read low 1.01 | S. cerevisiae deletion strains, locus YPL241C, strain CIN2, active compounds read low 1.01 | S. cerevisiae deletion strains, locus YPL256C, strain CLN2, active compounds read low 1.01 | S. cerevisiae deletion strains, locus YPR119W, strain clb2, active compounds read low 1.01 | S. cerevisiae deletion strains, locus YPR141C, strain kar3, active compounds read low 1.03 | S. cerevisiae deletion strains, locus YPR163C, strain tif3, active compounds read low 1.02 | S. cerevisiae deletion strains, locus YPR167C, strain met16, active compounds read low 1.03 | S. cerevisiae deletion strains, strain wtn01, active compounds read low 0.994 | S. cerevisiae strains, strain wild type, active compounds read low 1.01
